In the test the target is T1, cAMP-dependent protein kinase catalytic subunit PRKX (Homo sapiens) (UniProt P51817).
T1 sequence (whole entry): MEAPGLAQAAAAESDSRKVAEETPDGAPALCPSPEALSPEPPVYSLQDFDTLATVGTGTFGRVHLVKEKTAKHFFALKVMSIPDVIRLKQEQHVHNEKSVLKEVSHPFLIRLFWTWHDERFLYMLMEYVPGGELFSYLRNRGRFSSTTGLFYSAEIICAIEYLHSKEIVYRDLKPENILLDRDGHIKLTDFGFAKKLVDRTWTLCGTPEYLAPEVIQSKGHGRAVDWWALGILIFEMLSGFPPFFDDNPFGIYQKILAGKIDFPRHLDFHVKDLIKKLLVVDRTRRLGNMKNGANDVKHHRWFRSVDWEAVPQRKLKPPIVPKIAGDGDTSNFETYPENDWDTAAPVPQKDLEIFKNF
Conditions: at 0.1 µM.
Turning to `CS(=O)(=O)CCNCc1nc(-c2ccc3ncnc(Nc4ccc(OCc5cccc(C(F)(F)F)c5)cc4)c3c2)cs1`, the inhibition (usually the change of the read-out against control, counted positive when it falls) is 0.7%. The same measure for `Nc1nccc(-c2c(-c3ccc(F)cc3)ncn2CCCN2CCOCC2)n1`: 2.51%; for `NS(=O)(=O)c1ccc(Nc2cc(-c3cccc(O)c3)n[nH]2)cc1`: 3.04%; for `NS(=O)(=O)c1cccc(Nc2cc(-c3ccc(F)cc3)n[nH]2)c1`: 6.02%. For `Cc1ccc2c(-c3ccnc(Nc4ccc5c(c4)OCCO5)n3)c(-c3ccc(C(F)(F)F)cc3)nn2n1`, the inhibition amounted to 6.47%. The same measure for `Cc1cc(O)cc(C)c1/C=C/c1cncc(C(=O)N(C)C)c1`: 1.77%; for `CN(C)c1cc2c(Nc3ccc4c(cnn4Cc4ccccc4)c3)ncnc2cn1`: 1.48%; for `COC(=O)c1ccc2c(c1)C(=Cc1cc(Br)c(O)c(Br)c1)C(=O)N2`: 1.47%. For `Nc1nccc(-c2c(-c3ccc(F)cc3)nn3cc(C(F)(F)F)ccc23)n1`, the inhibition came out at 0.72%. For `COc1cccc(-n2nc(C)c3c(N/N=C(\C)c4ccncc4)ncnc32)c1`, the inhibition was -0.2%.

Turning to `Cc1cc(Cl)cc2c1NC(=O)C2=NNc1ccc(S(N)(=O)=O)cc1`, the inhibition was 1.43%.

For the compound `Cc1ccc(O)cc1Nc1ccnc2ccc(S(C)(=O)=O)cc12`, the inhibition amounted to 2.75%.

In the case of `COc1cccc(-n2ncc3c(N/N=C/c4ccc(S(C)(=O)=O)cc4)ncnc32)c1`, the inhibition was 1.68%. The same measure for `NS(=O)(=O)c1ccc(-c2cc3ccncc3cc2OCc2ccccc2)cc1`: 0.85%. The same measure for `Cc1ccc2c(c1)/C(=N/Nc1ccc(S(N)(=O)=O)cc1)C(=O)N2`: -1.58%; for `CCCN1CCCC(c2ccc(Nc3nc(Nc4cc(F)ccc4C(N)=O)c4cc[nH]c4n3)c(OC)c2)C1` (stereo not drawn): 0.44%. The same measure for `COC(=O)c1cncc(/C=C/c2c(C)cc(O)cc2C)c1`: 1.78%; for `Cc1ccc(Nc2ccnc(Nc3cccc(C(N)=O)c3)n2)cc1O`: 1.82%; for `Nc1ccc(C#Cc2cncnc2Nc2ccc(OCc3cccc(F)c3)c(Cl)c2)cc1`: 1.33%. Take `CN(C)C(=O)O[C@@H]1CN[C@@H](C#Cc2cc3ncnc(Nc4ccc(OCc5cccc(F)c5)c(Cl)c4)c3s2)C1`: the inhibition is -0.77%. The same measure for `NS(=O)(=O)c1ccc(N/N=C2\C(=O)Nc3ccc(Cl)cc32)cc1`: 4.2%; for `Cc1nc(-c2ccccc2)n2nc(NCCCN3CCOCC3)ncc12`: 2.28%. The same measure for `CCOc1nccc2c1nc(-c1nonc1N)n2CC`: 3.1%; for `O=S(=O)(CCOCc1ccc(-c2ccc3ncnc(Nc4ccc(OCc5cccc(F)c5)c(Cl)c4)c3c2)o1)c1ccccc1`: 1.21%; for `NC(=O)c1cccc(Nc2nccc(Nc3cccc(F)c3)n2)c1`: 1.19%. The same measure for `C[C@@H](Oc1cc(-n2cnc3ccc(OCC4CCN(C)CC4)cc32)sc1C(N)=O)c1ccccc1C(F)(F)F`: -0.03%.

With `FC(F)(F)c1ccc(-c2nn3ncccc3c2-c2ccnc(Nc3ccc4c(c3)OCCO4)n2)cc1`, the inhibition worked out at 5.94%. The same measure for `Cc1cc(-c2ccccn2)cc(C)c1/C=C/c1cncc(-c2nn[nH]n2)c1`: 2%; for `COc1ccc2ncnc(Nc3ccc(OCc4ccccc4)cc3)c2c1`: 1.23%; for `CN(C)CCCn1c(-c2nonc2N)nc2cnccc21`: 1.48%. The same measure for `[O-][S+]1CCN(Cc2ccc(-c3ccc4ncnc(Nc5ccc(OCc6ccccc6)c(Cl)c5)c4c3)o2)CC1`: 1.3%; for `OCc1ccc(-c2nc(-c3ccccn3)c(-c3ccc4c(c3)OCO4)[nH]2)cc1`: 1.55%; for `COc1cc(Nc2nccc(-c3cnn4ncccc34)n2)cc(OC)c1`: 0.67%.

Values taken from ChEMBL document CHEMBL1961873, “Compounds: GSK PKIS; Assays: Nanosyn kinase panel” (2012).
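Further: values are mean percent inhibition of PRKX.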
